Screens from PubChem.
Only some compounds are listed: those with a hit (about 3.1% of all), similar ones and a draw of the others.
SKOV3 invasion = blocks SKOV3ip1 adhesion and invasion in omental model. SKOV3ip1-GFP adhesion/invasion on 3D omental model, fluorescence. Potency, µM (highest dose often 45.8 µM), inactives show top-dose activity change, negative = inhibition, hits mostly inhibitors. 46,000 compounds, 0.1% hits. AID 1963576;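 also: potency is read from the fitted curve at half-maximal effect; plate controls were DMSO wells for no effect and tomatine positive control wells for full effect; nearly all actives have a fitted effect of over 65% in size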
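qHTS, 4-pt dose (0.36-46 umol/L); SKOV3ip1-GFP, 1,200 cells/well, no FBS; primary omental fibroblast/mesothelial co-culture 48 h pre-grown; 2 h RT + 16 h 37 C; PBS wash, 4% PFA; GFP count 488/509 nm.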
p53null 39C tox = p53 null cell cytotoxicity, nonpermissive temperature. 55,000 compounds, 0.97% hits. H1299 p53-null (neo) cells, 39C, ATPlite viability, 24 h. AID 904. Potency, µM (top dose mostly 46.1 µM), without a hit: at the top dose activity, negative = cell killing, usual class: cytotoxic;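 also: potency is read from the fitted curve at half-maximal effect; 0% = DMSO only and -100% = full killing by 100 µM tamoxifen; nearly all actives have a fitted effect of over 50% in size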
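H1299 lung cancer cells, p53-null (H1299-neo) or expressing p53 A138V (H1299-p53A138V), were plated overnight at 37C, then exposed to compounds at up to 46 uM for 24 hr at 39C. Viability was read by ATP-based luminescence.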
mTORC1 inh = mTORC1 pathway inhibition measured by phospho-rpS6; Tsc2-/- p53-/- MEF, phospho-rpS6 immunofluorescence/PI, 24 h; 44,000 compounds, 0.78% hits; AID 493208; Potency, µM (top dose mostly 38.3 µM), for the others: at the top dose activity change, negative = inhibition, usual class: inhibitors;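 also: potency is read from the fitted curve at half-maximal effect; plate controls were DMSO for no effect and rapamycin for full effect; nearly all actives have a fitted effect of over 50% in size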
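Read-out: phospho-S6 Alexa-488 intensity over PI intensity per well, scored as % active cells using thresholds from rapamycin (7.5 nM) and DMSO controls. Tsc2-/-, p53-/- MEFs exposed to compound for 24 h; PI cell count recorded as viability.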
PMP22 txn = modulates PMP22 transcription in S16 Schwann cells. S16 Pmp22-F2sN Schwann cells, FLuc/NLuc coincidence luminescence, 24 h. Potency, µM (doses to about 57.5 µM), for the others: top-dose activity change, negative = inhibition, most hits filed as inhibitors. 43,000 compounds, 2% hits. AID 1508649; active = clear falling dose curves in both reporters; inconclusive = both reporters move, but less clearly or upward; inactive = either reporter flat; the % is the NLuc reporter signal; also: potency is read from the fitted curve at half-maximal effect; % is scaled to controls: 0 for no effect and ±100 for the full control effect
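qHTS, 1536-well. Cells seeded, compounds added by pin tool, 24 h 37C. Nano-Glo reagent 1 (lysis/FLuc), 10 min RT, read; Stop&Glo, 10 min RT, read NLuc.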
S16 F2sN tox = cytotoxicity in S16 Pmp22-F2sN Schwann cells | S16 Pmp22-F2sN Schwann cells viability, CellTiter-Glo, 24 h | Potency, µM (titrated, usually from 57.5 µM), for the others: top-dose activity change, negative = cytotoxicity, usual class: cytotoxic | 43,000 compounds, 0.48% hits; also: potency is read from the fitted curve at half-maximal effect; % is scaled to controls: 0 for no effect and ±100 for the full control effect; nearly all actives have a fitted effect of over 65% in size
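Seed 500-1,000 S16 Pmp22-F2sN cells per well in phenol-red-free DMEM with 10% heat-inactivated FBS; pin-add 23 nL compound; incubate 24 h at 37C; add CellTiter-Glo, wait 15 min protected from light; read luminescence.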
p53null 32C tox = p53 null cell cytotoxicity, permissive temperature; H1299-neo p53 null cells, ATP luminescence, 24 h, 32C; Potency, µM (highest dose often 46.1 µM), for the others: at the top dose activity change, negative = cytotoxicity, most hits filed as cytotoxic; 55,000 compounds, 0.62% hits;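 also: potency is read from the fitted curve at half-maximal effect; 0% = DMSO only and -100% = full killing by 100 µM tamoxifen; nearly all actives have a fitted effect of over 55% in size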
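H1299-neo (p53-null) cells, 600/well, were pre-incubated overnight at 37C, then exposed to compounds at up to 46 uM for 24 hr at 32C. Viability was measured as ATP content by luminescence, and AC50 values came from Hill fits.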
NLuc sat counter = inhibits NanoLuc at saturating substrate, PMP22 counter-screen | 690 compounds, 4% hits | Potency, µM (doses to about 57.5 µM), for inactives: top-dose activity change, negative = inhibition, hits mostly inhibitors | shares compounds with PMP22 txn | Secreted NLuc enzyme (filtered S16 cell medium), Nano-Glo luminescence; also: potency is read from the fitted curve at half-maximal effect; % is scaled to controls: 0 for no effect and ±100 for the full control effect
NLuc Km ctr = NanoLuc inhibition at Km substrate, PMP22 artifact check. shares compounds with PMP22 txn. secreted NLuc enzyme, coelenterazine luminescence, Km conditions. Potency, µM (titrated, usually from 57.5 µM), for the others: top-dose activity change, negative = inhibition, most hits filed as inhibitors. 690 compounds, 5% hits. AID 1508639; also: potency is read from the fitted curve at half-maximal effect; % is scaled to controls: 0 for no effect and ±100 for the full control effect
FLuc counter = counter-screen for PMP22 expression modulators: firefly luciferase inhibition. shares compounds with PMP22 txn. purified P. pyralis FLuc, luminescence, 10 min. Potency, µM (titrated, usually from 57.5 µM), without a hit: top-dose activity, negative = inhibition, usual class: inhibitors. 690 tested, under 10 active. AID 1508640; also: % of control where 0% means no effect
Target sequence (P08659 whole entry, looked up): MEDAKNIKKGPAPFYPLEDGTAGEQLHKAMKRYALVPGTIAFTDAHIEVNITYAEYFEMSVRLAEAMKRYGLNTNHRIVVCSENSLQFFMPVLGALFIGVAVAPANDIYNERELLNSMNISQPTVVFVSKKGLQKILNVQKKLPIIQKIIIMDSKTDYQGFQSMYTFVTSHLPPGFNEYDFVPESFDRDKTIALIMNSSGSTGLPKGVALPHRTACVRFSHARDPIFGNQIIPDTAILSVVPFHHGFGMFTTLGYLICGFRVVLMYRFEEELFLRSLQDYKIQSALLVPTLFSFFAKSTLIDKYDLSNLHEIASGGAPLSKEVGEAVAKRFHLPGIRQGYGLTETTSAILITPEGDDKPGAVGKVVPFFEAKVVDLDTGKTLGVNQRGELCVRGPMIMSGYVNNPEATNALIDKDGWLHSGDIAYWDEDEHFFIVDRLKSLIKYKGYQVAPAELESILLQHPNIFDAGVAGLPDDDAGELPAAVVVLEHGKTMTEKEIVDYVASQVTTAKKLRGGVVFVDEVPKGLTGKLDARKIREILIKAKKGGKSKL
S16 viab conf = confirmation of cytotoxicity in S16 Pmp22-F2sN Schwann cells (luciferase reporters placed in the Pmp22 gene); 690 compounds, 7% hits; S16 Schwann cells viability, CellTiter-Glo ATP luminescence, 24 h; shares compounds with PMP22 txn; Potency, µM (titrated, usually from 57.5 µM), for the others: top-dose activity change, negative = viability loss, actives largely listed as cytotoxic; also: potency is read from the fitted curve at half-maximal effect; % is scaled to controls: 0 for no effect and ±100 for the full control effect
PMP22 txn cnf = PMP22 transcription modulation, confirmatory; shares compounds with PMP22 txn; S16 Schwann cells Pmp22-F2sN, dual luciferase, 24 h; Potency, µM (series often up to 57.5 µM), inactives show top-dose activity change, negative = inhibition, usual class: inhibitors; 690 compounds, 22% hits; AID 1508646; active = clear falling dose curves in both reporters; inconclusive = both reporters move, but less clearly or upward; inactive = either reporter flat; the % is the FLuc reporter signal; also: potency is read from the fitted curve at half-maximal effect
PMP22 prot conf = rat PMP22 protein level modulation, confirmatory; shares compounds with PMP22 txn; S16 Schwann cells Pmp22-HiBiT, luminescence, 48 h; Potency, µM (titrated, usually from 27.9 µM), without a hit: at the top dose activity change, negative = inhibition, usual class: inhibitors; 95 tested, under 10 active; AID 1508647
Target sequence (P25094 whole entry, looked up): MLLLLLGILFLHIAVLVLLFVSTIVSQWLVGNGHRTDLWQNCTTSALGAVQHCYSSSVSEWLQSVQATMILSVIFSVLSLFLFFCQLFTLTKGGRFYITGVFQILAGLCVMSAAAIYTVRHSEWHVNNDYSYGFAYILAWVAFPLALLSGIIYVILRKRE
An asterisk follows results filed as active; i = inactive; ? = inconclusive; . = no result given; [ ] = dose if it differs, or a comment. Unless noted, calls follow the shape of the dose curve; as a rule, active = well fitted curve in the direction sought with a large enough effect; inconclusive = small, poorly fitted or top-dose-only effect, or another doubt; inactive = no such curve, though single readings can be large; an effect the other way counts as inactive or inconclusive.

SMILES	SKOV3 invasion	p53null 39C tox	mTORC1 inh	PMP22 txn	S16 F2sN tox	p53null 32C tox	NLuc sat counter	NLuc Km ctr	FLuc counter	S16 viab conf	PMP22 txn cnf	others
COc1cc(OC)c(NS(=O)(=O)c2ccc3c(c2)NC(=O)CCS3)cc1Cl	6%	-16%	6%	14µM*	?	3%	?	?	-1%	-11%	?
CCc1ccc(NC(=O)Cn2c(=O)n(-c3ccc(OC)cc3)c(=O)c3ccc(C(=O)NCc4ccc(C)cc4)cc32)cc1	1%	?	?	13µM*	-8%	?	-2%	6%	-1%	?	12µM*	PMP22 prot conf=?
COc1ccc(OC)c(NC(=O)CSc2c3c(nc4ccccc24)CCCC3)c1	?	98%	?	9.5µM*	?	21%	?	?	4%	?	12µM*	PMP22 prot conf=?
COc1ccc(Nc2cc(C)nc3c(C)c(C)ccc23)cc1	5%	16%	?	14µM*	19%	7%	-1%	0%	0%	3%	-24%
CN1C(=O)c2ccccc2Sc2ccc(NC(=O)COc3ccccc3)cc21	8%	9%	-19%	12µM*	-27%	3%	?	?	0%	-8%	-32%
CCN(CC)c1ccc(NC(=O)C2COc3ccc(OC)cc3C2)c(C)c1 (stereo unspecified)	-8%	?	-14%	12µM*	?	-16%	-8%	-2%	-3%	?	15µM*	PMP22 prot conf=?
CO[C@H]1C=CO[C@@]2(C)Oc3c(C)c(O)c4c(O)c(c(C=NN5CCN(C)CC5)c(O)c4c3C2=O)NC(=O)C(C)=CC=C[C@H](C)[C@H](O)[C@@H](C)[C@@H](O)[C@@H](C)[C@H](OC(C)=O)[C@H]1C	-6%[15.1 µM]	.	.	.	.	.	.	.	.	.	.
Cc1ccc(C)c(NC(=O)CSc2c3c(nc4ccc(Cl)cc24)CCCC3)c1	3%	-20%	2%	15µM*	1%	1%	-20%	-7%	5%	0%	?
NC1=N[C@H]2[C@H](CS[C@H]2CCCCC(=O)O)N1	9%[23.2 µM]	.	.	.	.	.	.	.	.	.	.
O=C(Cn1c(-c2cccs2)cc2cc(F)ccc21)NCCCN1CCN(c2ccc(F)cc2)CC1	0%	2%	-6%	?	0%	-4%	.	.	.	.	.	PMP22 prot conf=3%
COC[C@H](NC(=O)c1cnc(C)s1)C(=O)N[C@@H](COC)C(=O)N[C@@H](Cc1ccccc1)C(=O)[C@@]1(C)CO1	-9%	.	.	.	.	.	.	.	.	.	.
COc1ccc(-c2csc3ncnc(Nc4ccc(OC)cc4OC)c23)cc1	-20%	20%	0%	?	-21%	2%	.	.	.	.	.
COC(=O)C1=C(C)N=C2SCCC(=O)N2C1c1ccc(OCc2ccccc2)c(OC)c1 (stereo unspecified)	-5%	-11%	-1%	-7%	15%	3%	.	.	.	.	.
COC(=O)c1ccc(CSc2nc3c([nH]c4ccccc43)c(=O)n2-c2cccc(Cl)c2)o1	i	-10%	-2%	18µM*	13%	-1%	?	-18%	0%	?	6.1µM*
Cc1cc(Br)cc2c1N(Cc1ccccc1OC(C)C)C(=O)C2=O	?	?	?	9.5µM*	?	?	?	?	-21%	?	15µM*
CS(=O)(=O)c1ccc(-c2cnc(N)c(C(=O)Nc3ccccc3)n2)cc1	13%	.	.	.	.	.	.	.	.	.	.
Oc1cccc(-c2nc(N3CCOCC3)c3oc4ncccc4c3n2)c1	-11%[92.2 µM]	.	.	.	.	.	.	.	.	.	.
OC1CCC(Nc2ncc3nc(Nc4c(F)cc(F)cc4F)n([C@@H]4CCOC4)c3n2)CC1 (stereo partly specified)	33%	.	.	.	.	.	.	.	.	.	.
CC(=O)N1c2ccc(S(=O)(=O)NCC3CCC(C(=O)Nc4cc(C)ccc4C)CC3)cc2CC1C (stereo unspecified)	-22%	-8%	-20%	?	?	1%	-15%	2%	4%	-24%	-47%
COc1ccc(OC)c(NC(=O)c2c(NCc3sccc3C)sc3c2CCCCC3)c1	-1%	4%	-14%	11µM*	-10%	12%	?	14µM*	-11%	?	-24%
Cc1ccc(Cl)cc1NC(=O)c1cc(-c2ccc3c(c2)OCCO3)on1	36%	?	-18%	-14%	0%	?	.	.	.	.	.
CC(C)C(=O)Nc1ccccc1OCc1cc(=O)n2ccccc2n1	-6%	11%	-25%	1%	-2%	-5%	.	.	.	.	.
CCCN(CCC)CCCNC(=O)c1cc2c(=O)oc3ccc(C)cc3c2s1	23%	-4%	-14%	?	?	2%	-7%	-1%	-7%	?	?
CCOC(=O)c1ccc(NC(=O)Cc2ccc(-n3c(CC)nc4cccnc43)cc2)cc1	-4%	8%	-10%	?	17%	-4%	-16%	?	-14%	?	13%
COc1ccc(C(=O)/C=C/c2cn(CC(O)CN(CC(C)C)CC(C)C)c3ccccc23)cc1 (stereo unspecified)	i	-1%	-10%	?	-3%	-7%	.	.	.	.	.
